Test results from PubChem BioAssay (EPA / NIEHS).
Inconclusive results are not listed. A structure can be active in one record and inactive in another. Activity calls are given as the source filed them. How the source made its calls: active means hit-call score of the fitted dose curve at least 0.9, where 1 is the maximum; inconclusive means response in the unintended direction; inactive means score below 0.9.

Assays:
[1] = target: Retinoic acid receptor alpha (Homo sapiens) (UniProt P10276); experiment: NVS_NR_hRARa_Agonist: NovaScreen (NVS) Nuclear Receptor Binding Assay for human Retinoic Acid Alpha Receptor Agonism (RAR) (AID 2283361)
Procedure, shortened: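 Cell-free TR-FRET binding read-out with extracted human RARα protein, read 2 h after compound addition. Gain of signal scored against DMSO baseline. Primary screen at a single 25 uM in duplicate; actives then retested in concentration series.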

[2] = target: rat Androgen Receptor (AR), Ar (gene 24208) (UniProt P15207); experiment: NVS_NR_rAR: NovaScreen (NVS) Nuclear Receptor Binding Assay for rat Androgen Receptor (AR) (AID 2283366)
Procedure, shortened: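 Cell-free radioligand binding on extracts of prostate from testosterone-pretreated rats, read by filter-based scintillation counting 18 h after dosing. Loss of bound signal fitted positively versus DMSO; primary screen in duplicate at 25 uM, actives followed up in concentration series.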

[3] = target: human Adenosine Transporter (Adot), SLC29A1 (gene 2030) (UniProt Q99808); experiment: NVS_TR_hAdoT: NovaScreen (NVS) Transporter Assay for human Adenosine Transporter (Adot) (AID 2283368)
Procedure, shortened: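 U937-derived membranes, cell-free radioligand binding, filter scintillation 1 h after dosing. 25 uM duplicate screen; hits (e.g. 30% inhibition) run in concentration-response up to 50 uM; loss of signal versus DMSO.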

[4] = target: Estrogen receptor (Homo sapiens) (UniProt P03372); experiment: OT_ER_ERaERa_0480: Odyssey Thera (OT) 8-hour HEK293T Protein-Complementation Assay for Estrogen Receptor-alpha/-alpha Homodimer (AID 2283351);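 further: rise in fluorescence from reassembled reporter fragments on ERα LBD homodimer in nucleus or whole cell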
Procedure, shortened: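 Binding reporter in which dimerisation of ERα LBD (aa 310-547) fusions reconstitutes a fluorescent reporter in HEK293T cells. Compounds incubated 8 h; mean fluorescence intensity increase versus DMSO scored.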

[5] = target: Nuclear receptor subfamily 1 group I member 2 (Homo sapiens) (UniProt O75469); experiment: NVS_NR_hPXR: NovaScreen (NVS) Nuclear Receptor Binding Assay for human Pregnane X Receptor (PXR) (AID 2283365);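 further: a drop in FRET signal versus DMSO baseline means the compound binds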
Procedure, shortened: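 TR-FRET signal read at 2 h in a cell-free human PXR binding format. DMSO served as negative control and baseline; activity scored as signal loss. Single-concentration duplicate screen (25 uM), then concentration-response follow-up.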

[6] = target: guinea pig Sigma Receptor, Non-selective Binding, SIGMAR1 (gene 100135589) (UniProt Q60492); experiment: NVS_OR_gSIGMA_NonSelective: NovaScreen (NVS) Nuclear Receptor Binding Assay for guinea pig Sigma Receptor, Non-selective Binding (AID 2283367)
Procedure, shortened: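 Guinea pig brain membranes, cell-free radioligand binding; read 1 h after dosing by filter-based scintillation counting. Loss of signal vs DMSO baseline taken as displacement. Primary screen single concentration 25 uM in duplicate; actives retested in concentration series.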

[7] = target: T1, Estrogen receptor (Homo sapiens) + Estrogen receptor beta (Homo sapiens) (UniProt P03372+Q92731); experiment: OT_ER_ERaERb_1440: Odyssey Thera (OT) 24-hour HEK293T Protein-Complementation Assay for Estrogen Receptor-alpha/-beta Homodimer (AID 2283356);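 further: heteromer of ER alpha and ER beta binding domains; hits raise reporter fluorescence and both agonists and antagonists give an increase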
Procedure, shortened: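 Readout: mean fluorescence intensity in nucleus (agonists) or nucleus plus cytoplasm (antagonists), read by laser scanning cytometer after 24 h compound exposure of HEK293T cells carrying ERα/ERβ LBD fragment-complementation constructs; DMSO baseline.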

[8] = target: Estrogen receptor beta (Homo sapiens) (UniProt Q92731); experiment: OT_ER_ERbERb_0480: Odyssey Thera (OT) 8-hour HEK293T Protein-Complementation Assay for Estrogen Receptor-beta/-beta Homodimer (AID 2283357);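 further: active means signal gain over DMSO baseline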
Procedure, shortened: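 Readout: increase in mean fluorescence intensity (nucleus for agonists; nucleus plus cytoplasm for antagonists) relative to DMSO, from a reporter-fragment complementation of human ER-beta LBD homodimer in HEK293T cells dosed 8 hours.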

PGR (gene 5241) = PGR (gene 5241) (UniProt P06401); experiment: NVS_NR_hPR: NovaScreen (NVS) Nuclear Receptor Binding Assay for human Progestron Receptor (PR) (AID 2283360);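 further: active means loss of bound radioligand signal versus DMSO baseline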
Procedure, shortened: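 Radioligand competition binding on receptor extracted from T47D cells, read by scintillation counting 18 h after dosing. Loss of signal versus DMSO; primary screen in duplicate at 25 uM, actives followed in concentration series.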

[9] = target: Androgen Receptor/SRC-1 Co-activator, AR (gene 367) (UniProt P10275); experiment: OT_AR_ARSRC1_0960: Odyssey Thera (OT) 16-hour HEK293T Protein-Complementation Assay for Androgen Receptor/SRC-1 Co-activator (AID 2283353);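 further: actives raise the signal above DMSO so potency reflects increased AR and SRC-1 complex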
Procedure, shortened: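 Interaction of AR with SRC-1 was followed by YFP fragment complementation in HEK293T cells after 16 h of dosing. Gain of nuclear-over-cytoplasmic 488 nm fluorescence against DMSO controls defined activity.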

[10] = target: Retinoic acid receptor alpha (Homo sapiens) (UniProt P10276); experiment: NVS_NR_hRAR_Antagonist: NovaScreen (NVS) Nuclear Receptor Binding Assay for human Retinoic Acid Alpha Receptor Antagonism (RAR) (AID 2283358)
Procedure, shortened: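 Cell-free TR-FRET binding assay on extracted receptor protein, run in antagonist mode; signal read 2 hours after chemical dosing. Loss of signal was fitted relative to DMSO baseline. Screened at 25 uM in duplicate, actives followed up in concentration series.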

[11] = target: T1, Estrogen receptor (Homo sapiens) + Estrogen receptor beta (Homo sapiens); experiment: OT_ER_ERaERb_0480: Odyssey Thera (OT) 8-hour HEK293T Protein-Complementation Assay for Estrogen Receptor-alpha/-beta Heterodimer (AID 2283352)
Procedure, shortened: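 Fluorescence intensity readout from a protein-fragment complementation reporter in HEK293T; ER-alpha/ER-beta LBD heterodimer. Dosing 8 h. Gain-of-signal fit relative to DMSO negative control; laser scanning cytometry of whole-well cell population.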

[12] = target: Androgen Receptor/SRC-1 Co-activator, AR (gene 367) (UniProt P10275); experiment: OT_AR_ARSRC1_0480: Odyssey Thera (OT) 8-hour HEK293T Protein-Complementation Assay for Androgen Receptor/SRC-1 Co-activator (AID 2283354);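 further: hits raise the complementation signal above DMSO so AC50 marks enhancers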
Procedure, shortened: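 HEK293T cells stably expressing AR and SRC-1 fused to split Venus YFP fragments via (Gly4Ser)2 linkers were read 8 h after compound dosing. Complementation was imaged at 488 and 635nm, and nuclear/cytoplasmic fluorescence ratio (488nm) was taken over ≥400 cells; gain-of-signal versus DMSO.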

[13] = target: Bile acid receptor (Homo sapiens) (UniProt Q96RI1); experiment: NVS_NR_hFXR_Antagonist: NovaScreen (NVS) Nuclear Receptor Binding Assay for human Farnesoid X Receptor Antagonism (FXR) (AID 2283350)
Procedure, shortened: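 Cell-free TR-FRET ligand-binding read-out on human FXR (NR1H4) in antagonist mode, measured 1 h after dosing. Primary screen in duplicate at 25 uM, actives retested in concentration series; signal loss scored versus DMSO.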

[14] = target: human Thyroid Receptor Alpha (TRa), THRA (gene 7067) (UniProt P10827); experiment: NVS_NR_hTRa_Antagonist: NovaScreen (NVS) Nuclear Receptor Binding Assay for human Thyroid Receptor Alpha Antagonism (TRa) (AID 2283362);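 further: activity is loss of signal relative to DMSO baseline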
Procedure, shortened: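 AlphaLISA chemiluminescent immunoassay readout, taken 1 h post-dosing in a cell-free system with extracted protein. Activity was scored as signal loss against DMSO negative control, from duplicate single-concentration (25 uM) testing followed by concentration-response follow-up.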

[15] = target: Estrogen receptor (Homo sapiens) (UniProt P03372); experiment: OT_ER_ERaERa_1440: Odyssey Thera (OT) 24-hour HEK293T Protein-Complementation Assay for Estrogen Receptor-alpha/-alpha Homodimer (AID 2283349);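 further: hits raise fluorescence above DMSO for agonists and antagonists alike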
Procedure, shortened: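 Readout is the rise in mean fluorescence from reporter fragment complementation when ERα LBD (aa 310-547) units dimerize in HEK293T cells. Measured 24 h after dosing and analysed as increase over DMSO control.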

[16] = target: rat Mineralocorticoid Receptor (MR), Nr3c2 (gene 25672) (UniProt P22199); experiment: NVS_NR_rMR: NovaScreen (NVS) Nuclear Receptor Binding Assay for rat Mineralocorticoid Receptor (MR) (AID 2283355)
Procedure, shortened: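 Cell-free radioligand binding to MR in adrenalectomized rat brain supernatant, scintillation counted 24 h after dosing. Loss of signal versus DMSO baseline marks displacement. Primary screen in duplicate at 25 uM; actives retested as concentration series.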

[17] = target: human Peroxisome Proliferator-activated Receptor alpha (PPARa), PPARA (gene 5465) (UniProt Q07869); experiment: NVS_NR_hPPARa: NovaScreen (NVS) Nuclear Receptor Binding Assay for human Peroxisome Proliferator-activated Receptor alpha (PPARa) (AID 2283359);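 further: activity means loss of TR-FRET signal versus DMSO baseline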
Procedure, shortened: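 Cell-free binding assay with extracted human protein, read by TR-FRET 1 h after chemical dosing. Loss of signal relative to DMSO baseline indicates binding. Primary screen used duplicate single concentration (25 uM); actives followed up in concentration series.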

Measured: AC50

Bile acid receptor (Homo sapiens), sequence (Q96RI1 whole entry, looked up): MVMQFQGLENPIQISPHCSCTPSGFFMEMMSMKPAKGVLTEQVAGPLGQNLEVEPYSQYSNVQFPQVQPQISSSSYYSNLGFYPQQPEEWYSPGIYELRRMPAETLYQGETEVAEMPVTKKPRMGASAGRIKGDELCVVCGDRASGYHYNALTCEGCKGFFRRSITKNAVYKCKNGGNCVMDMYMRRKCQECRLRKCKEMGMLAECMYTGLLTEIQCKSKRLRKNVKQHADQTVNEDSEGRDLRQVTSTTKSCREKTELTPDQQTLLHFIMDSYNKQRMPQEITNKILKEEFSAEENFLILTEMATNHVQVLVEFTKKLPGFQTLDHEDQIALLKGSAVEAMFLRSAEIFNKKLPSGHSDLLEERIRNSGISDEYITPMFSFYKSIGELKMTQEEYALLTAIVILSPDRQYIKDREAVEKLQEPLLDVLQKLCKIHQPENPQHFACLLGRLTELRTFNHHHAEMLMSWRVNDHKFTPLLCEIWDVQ
T1 sequence (P03372 whole entry, looked up, the tested form may be a part): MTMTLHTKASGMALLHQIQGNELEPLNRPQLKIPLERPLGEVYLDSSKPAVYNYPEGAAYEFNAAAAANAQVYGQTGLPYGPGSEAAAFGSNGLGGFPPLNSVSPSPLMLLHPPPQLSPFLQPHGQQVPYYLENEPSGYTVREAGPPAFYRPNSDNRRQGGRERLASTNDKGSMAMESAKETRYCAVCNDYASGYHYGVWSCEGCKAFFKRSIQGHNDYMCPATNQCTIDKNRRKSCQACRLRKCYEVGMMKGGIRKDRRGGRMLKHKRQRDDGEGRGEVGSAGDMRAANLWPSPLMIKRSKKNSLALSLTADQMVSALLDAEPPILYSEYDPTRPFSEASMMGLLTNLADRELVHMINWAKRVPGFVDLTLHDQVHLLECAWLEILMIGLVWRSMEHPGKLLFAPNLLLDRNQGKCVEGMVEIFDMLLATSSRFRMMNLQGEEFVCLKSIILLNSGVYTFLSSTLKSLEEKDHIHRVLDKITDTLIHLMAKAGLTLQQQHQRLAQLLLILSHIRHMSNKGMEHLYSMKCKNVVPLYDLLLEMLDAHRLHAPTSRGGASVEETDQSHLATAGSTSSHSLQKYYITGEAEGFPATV
T1 sequence (Q92731 whole entry, looked up, the tested form may be a part): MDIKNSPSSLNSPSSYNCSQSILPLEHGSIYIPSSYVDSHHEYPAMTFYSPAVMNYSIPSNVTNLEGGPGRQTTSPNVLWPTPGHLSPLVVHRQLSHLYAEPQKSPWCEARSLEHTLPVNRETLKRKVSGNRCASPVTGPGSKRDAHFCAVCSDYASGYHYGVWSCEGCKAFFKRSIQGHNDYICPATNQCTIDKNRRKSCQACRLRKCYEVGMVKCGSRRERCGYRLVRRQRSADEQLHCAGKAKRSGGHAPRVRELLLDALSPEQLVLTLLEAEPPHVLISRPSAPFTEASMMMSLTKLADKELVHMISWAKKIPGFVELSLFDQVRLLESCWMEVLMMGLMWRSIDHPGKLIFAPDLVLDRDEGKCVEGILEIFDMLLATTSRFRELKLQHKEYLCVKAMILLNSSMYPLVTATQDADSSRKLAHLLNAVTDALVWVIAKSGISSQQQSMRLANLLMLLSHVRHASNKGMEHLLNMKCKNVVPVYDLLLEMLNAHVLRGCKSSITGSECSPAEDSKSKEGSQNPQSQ
Estrogen receptor (Homo sapiens), sequence (P03372 whole entry, looked up, the tested form may be a part): as the sequence (P03372 whole entry, looked up, the tested form may be a part) above
rat Androgen Receptor (AR), Ar (gene 24208), sequence (P15207 whole entry, looked up): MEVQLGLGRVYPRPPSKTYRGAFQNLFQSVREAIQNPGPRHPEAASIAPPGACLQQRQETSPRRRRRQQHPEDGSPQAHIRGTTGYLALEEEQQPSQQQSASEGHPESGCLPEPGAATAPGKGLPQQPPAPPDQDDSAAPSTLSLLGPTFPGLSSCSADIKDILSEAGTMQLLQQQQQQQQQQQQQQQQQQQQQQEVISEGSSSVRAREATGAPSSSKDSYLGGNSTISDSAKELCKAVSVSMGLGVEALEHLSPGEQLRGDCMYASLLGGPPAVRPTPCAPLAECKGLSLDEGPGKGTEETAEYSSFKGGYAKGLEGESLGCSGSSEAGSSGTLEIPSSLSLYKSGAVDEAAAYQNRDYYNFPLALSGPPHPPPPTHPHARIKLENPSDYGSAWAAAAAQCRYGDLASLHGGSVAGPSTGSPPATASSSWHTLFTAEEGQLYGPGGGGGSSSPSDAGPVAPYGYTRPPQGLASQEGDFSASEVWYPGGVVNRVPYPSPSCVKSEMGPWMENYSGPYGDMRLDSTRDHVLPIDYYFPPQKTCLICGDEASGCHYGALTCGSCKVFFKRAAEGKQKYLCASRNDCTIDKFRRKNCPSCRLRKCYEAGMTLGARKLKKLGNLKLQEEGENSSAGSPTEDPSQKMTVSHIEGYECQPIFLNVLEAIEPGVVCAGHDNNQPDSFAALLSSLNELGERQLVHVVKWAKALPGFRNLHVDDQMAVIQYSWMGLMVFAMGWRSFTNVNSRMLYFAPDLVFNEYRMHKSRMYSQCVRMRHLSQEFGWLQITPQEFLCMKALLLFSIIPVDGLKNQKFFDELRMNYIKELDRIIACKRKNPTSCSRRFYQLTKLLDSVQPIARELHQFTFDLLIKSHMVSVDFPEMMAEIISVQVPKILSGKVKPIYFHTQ
guinea pig Sigma Receptor, Non-selective Binding, SIGMAR1 (gene 100135589), sequence (Q60492 whole entry, looked up): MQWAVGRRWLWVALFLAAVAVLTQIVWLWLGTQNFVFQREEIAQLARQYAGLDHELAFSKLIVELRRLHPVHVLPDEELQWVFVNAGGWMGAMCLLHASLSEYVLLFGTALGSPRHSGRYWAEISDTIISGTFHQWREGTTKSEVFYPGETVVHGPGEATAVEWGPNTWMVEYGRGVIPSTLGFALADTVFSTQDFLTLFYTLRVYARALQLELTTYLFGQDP
PGR (gene 5241), sequence (P06401 whole entry, looked up): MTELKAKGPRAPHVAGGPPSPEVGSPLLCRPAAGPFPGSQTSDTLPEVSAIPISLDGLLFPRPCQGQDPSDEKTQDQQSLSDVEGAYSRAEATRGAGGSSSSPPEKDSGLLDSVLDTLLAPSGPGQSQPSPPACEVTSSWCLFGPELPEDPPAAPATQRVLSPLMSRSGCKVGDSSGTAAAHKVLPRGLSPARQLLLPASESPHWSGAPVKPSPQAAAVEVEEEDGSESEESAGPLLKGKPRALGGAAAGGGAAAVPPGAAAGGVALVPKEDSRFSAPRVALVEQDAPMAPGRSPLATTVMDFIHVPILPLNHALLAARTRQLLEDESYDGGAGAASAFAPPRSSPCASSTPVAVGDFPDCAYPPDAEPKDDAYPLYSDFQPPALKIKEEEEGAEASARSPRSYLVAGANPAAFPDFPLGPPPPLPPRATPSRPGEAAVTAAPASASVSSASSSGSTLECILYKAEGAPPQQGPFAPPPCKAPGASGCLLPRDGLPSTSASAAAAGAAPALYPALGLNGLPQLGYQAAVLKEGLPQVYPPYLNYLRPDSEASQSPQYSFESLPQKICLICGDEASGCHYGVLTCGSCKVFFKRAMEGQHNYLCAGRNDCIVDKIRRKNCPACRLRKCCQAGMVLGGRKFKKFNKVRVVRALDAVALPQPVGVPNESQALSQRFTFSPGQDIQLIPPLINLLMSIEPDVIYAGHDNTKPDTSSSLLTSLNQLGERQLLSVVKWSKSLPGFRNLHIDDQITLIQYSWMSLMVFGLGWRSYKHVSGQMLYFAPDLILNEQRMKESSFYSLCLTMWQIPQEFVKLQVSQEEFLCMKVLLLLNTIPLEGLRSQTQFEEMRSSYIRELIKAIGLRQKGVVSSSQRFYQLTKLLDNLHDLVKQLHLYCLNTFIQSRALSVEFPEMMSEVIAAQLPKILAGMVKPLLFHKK
human Adenosine Transporter (Adot), SLC29A1 (gene 2030), sequence (Q99808 whole entry, looked up): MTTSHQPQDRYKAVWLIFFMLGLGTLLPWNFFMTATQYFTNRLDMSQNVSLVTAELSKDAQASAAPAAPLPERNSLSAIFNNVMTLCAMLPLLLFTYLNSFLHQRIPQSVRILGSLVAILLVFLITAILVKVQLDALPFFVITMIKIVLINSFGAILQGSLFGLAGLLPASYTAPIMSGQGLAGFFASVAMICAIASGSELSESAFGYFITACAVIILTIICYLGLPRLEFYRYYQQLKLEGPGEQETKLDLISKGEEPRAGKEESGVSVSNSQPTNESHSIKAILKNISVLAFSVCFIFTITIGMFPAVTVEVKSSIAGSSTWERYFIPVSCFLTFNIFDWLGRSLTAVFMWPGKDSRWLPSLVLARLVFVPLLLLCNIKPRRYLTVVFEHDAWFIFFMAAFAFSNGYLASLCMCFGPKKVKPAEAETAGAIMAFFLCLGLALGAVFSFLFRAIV
Estrogen receptor beta (Homo sapiens), sequence (Q92731 whole entry, looked up, the tested form may be a part): as the sequence (Q92731 whole entry, looked up, the tested form may be a part) above
Retinoic acid receptor alpha (Homo sapiens), sequence (P10276 whole entry, looked up): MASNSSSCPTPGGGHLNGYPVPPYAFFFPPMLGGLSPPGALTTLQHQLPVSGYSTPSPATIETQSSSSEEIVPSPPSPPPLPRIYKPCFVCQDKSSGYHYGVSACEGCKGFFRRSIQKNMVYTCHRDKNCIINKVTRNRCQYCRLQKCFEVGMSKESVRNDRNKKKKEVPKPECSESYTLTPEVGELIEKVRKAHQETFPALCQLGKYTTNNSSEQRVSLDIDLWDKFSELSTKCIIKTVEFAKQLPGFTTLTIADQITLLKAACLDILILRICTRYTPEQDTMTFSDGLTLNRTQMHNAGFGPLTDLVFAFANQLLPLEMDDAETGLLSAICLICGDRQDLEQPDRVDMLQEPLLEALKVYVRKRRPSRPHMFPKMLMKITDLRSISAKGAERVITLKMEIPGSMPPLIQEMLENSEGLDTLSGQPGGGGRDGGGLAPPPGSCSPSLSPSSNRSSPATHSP

CCCN(CCC)c1c([N+](=O)[O-])cc(S(N)(=O)=O)cc1[N+](=O)[O-]
inactive: [1]

CO/C=C(/C(=O)OC)c1ccccc1Oc1cc(Oc2ccccc2C#N)ncn1
inactive: [2] | [3]

CCOC(=O)CC(SP(=S)(OC)OC)C(=O)OCC (stereo not given)
inactive: [2]

C=CCC1=C(C)[C@@H](OC(=O)[C@@H]2[C@@H](C=C(C)C)C2(C)C)CC1=O
inactive: [4] | [5]
active: [6] 37.4 µM

CCOP(=S)(OCC)SCn1c(=O)oc2cc(Cl)ccc21
inactive: [4] | [7] | [8] | PGR (gene 5241)

O=C(O)COc1nc(Cl)c(Cl)cc1Cl
inactive: [4]

CC1COC(Cn2cncn2)(c2ccc(Oc3ccc(Cl)cc3)cc2Cl)O1 (stereo not given)
inactive: [4] | [7] | [8] | PGR (gene 5241)
active: [6] 1.27 µM

CCON=C(CC)C1=C(O)CC(c2c(C)cc(C)cc2C)CC1=O (stereo not given)
inactive: [4] | [9] | [10] | [6]

CNC(=S)S
inactive: [4] | [11] | [7] | [8] | [5] | [6]

O=C(Nc1ccccc1)Nc1ccnc(Cl)c1
inactive: [4] | [9] | [12]

CCOC(=O)C(Cl)Cc1cc(-n2nc(C)n(C(F)F)c2=O)c(F)cc1Cl (stereo not given)
inactive: [4] | [8]

CC(C)(C)c1ccc(CSc2cnn(C(C)(C)C)c(=O)c2Cl)cc1
inactive: [4] | [11] | [7] | [8]

COc1nc(C)nc(NC(=O)NS(=O)(=O)c2ccccc2CCC(F)(F)F)n1
active: [3] 0.0855 µM
inactive: [3]

CC(C)Oc1cc(-n2nc(C(C)(C)C)oc2=O)c(Cl)cc1Cl
inactive: [4] | [11] | [12] | [7] | [8] | PGR (gene 5241)
active: [9] 31.3 µM

CN(C)C(=S)SSC(=S)N(C)C
inactive: [4] | [12] | [7] | [8]
active: [13] 8.97 µM | [9] 26.2 µM

C#CCOS(=O)OC1CCCCC1Oc1ccc(C(C)(C)C)cc1 (stereo not given)
inactive: [13] | [4] | [11] | [7] | [8] | [14]

CCCC1COC(Cn2cncn2)(c2ccc(Cl)cc2Cl)O1 (stereo not given)
inactive: [15] | [4] | [12] | [10] | PGR (gene 5241) | [5] | [2]
active: [9] 34.3 µM | [6] 25 µM

CNC(=O)ON=CC(C)(C)SC
inactive: [15] | [4] | PGR (gene 5241)

CC1=C(C(=O)Nc2ccccc2)SCCO1
inactive: [11] | [9] | [12] | [7] | [8]

COC(=O)C(C)Oc1ccc(Oc2ccc(Cl)cc2Cl)cc1 (stereo not given)
inactive: [16] | [8]

CC(C)C1(C)N=C(c2nc3ccccc3cc2C(=O)O)NC1=O (stereo not given)
inactive: [13] | [4] | [11] | [7] | [8]

CS/C(C)=N/OC(=O)N(C)SN(C)C(=O)O/N=C(\C)SC
inactive: [15] | [4] | [7] | [8]
active: [9] 78.2 µM | [12] 72.2 µM

COC(=O)C=C(C)OP(=O)(OC)OC
inactive: [4] | [11] | [7]

COP(N)(=O)SC (stereo not given)
inactive: [13] | [11] | [7] | [8] | [10]

CCCCNC(=O)n1c(NC(=O)OC)nc2ccccc21
inactive: [4] | [11] | [9] | [12] | [16] | [7] | [8]

Fc1ccc(Oc2ccnc3cc(Cl)cc(Cl)c23)cc1
inactive: [4] | [11] | [7] | [8]

Oc1ccccc1-c1ccccc1
inactive: [4] | [11] | [7] | [8] | [17] | [14]
active: [11] 66 µM | [7] 35.7 µM | [8] 57.5 µM | [5] 15.7 µM

N#CC(CCc1ccc(Cl)cc1)(Cn1cncn1)c1ccccc1 (stereo not given)
inactive: [15] | [4] | [7] | [8] | [2] | [3]

CCNc1nc(Cl)nc(NCC)n1
inactive: [4] | [11] | [7] | [8]

COC(=O)N(OC)c1ccccc1COc1ccn(-c2ccc(Cl)cc2)n1
inactive: [4] | [11] | [7] | [8]
